Activity change data for 39 molecules are collected here from PubChem BioAssay AID1159554 (Broad Institute, 2015).

Several values for one entry are separate records, joined by “and”; a condition that tells them apart may be missing. Equal entries are not always repeated. Screen size: about 94,000 compounds; about 2,100 (2.2%) were called active. Rule as the data show it: active = activity change below about -80%; inconclusive = no clear call, values can overlap the other calls; inactive = above that. The full list was thinned out, with actives kept by preference. Where a structure was tested more than once in an assay, its records may differ in their call.

This test is described as follows: Dd2 malaria parasite growth inhibition – SYBR Green fluorescence, single dose replicates, primary screen (AID 1159554). The conditions noted are these: P. falciparum Dd2 growth, 72 h, at 10 µM, stronger effect = lower value.
Take `COc1ccc(S(=O)(=O)Nc2ccc3c(c2)C(=O)N([C@@H](C)CO)C[C@H](C)[C@@H](CN(C)C(=O)Nc2ccc4c(c2)OCO4)OCCCC[C@@H](C)O3)cc1`: the activity change was -81.3% (active). Under `O=C(NC[C@H]1CC[C@@H]2[C@@H](CN2S(=O)(=O)c2ccccc2F)O1)C1CCCCC1` stands 81.8% (inactive).

Turning to `Cc1noc(C)c1S(=O)(=O)Nc1ccc2c(c1)C(=O)N([C@@H](C)CO)C[C@H](C)[C@H](CN(C)Cc1ccc(C(=O)Nc3ccccc3N)cc1)O2`, the activity change is -52.6% (inactive). Under `CCCNC(=O)N1C[C@H]2[C@@H](c3ccccc31)[C@@H](CO)N2C(=O)NCCC` stands -1.9% (inactive); under `C[C@H](CO)N1C[C@H](C)[C@H](CN(C)Cc2ccccc2)Oc2ccc(NC(=O)CCCCCC(=O)Nc3ccccc3N)cc2C1=O`, -61% (inactive).

Turning to `COc1ccccc1NC(=O)N[C@H]1CC[C@H](CCNC(=O)Cc2ccccn2)O[C@@H]1CO`, the activity change was -4.42% (inactive). Then `COc1ccc(NC(=O)N[C@@H]2CC[C@H](CCn3cc(-c4ccc(OC)cc4)nn3)O[C@@H]2CO)cc1`, with -56.9% (inactive).

For the molecule `CO[C@H]1CN(C)C(=O)c2ccc(NC(C)=O)cc2OC[C@@H](C)N(C(=O)c2ccccn2)C[C@@H]1C`, the activity change is 13.4% (inactive).

On to `COCC#Cc1ccc([C@@H]2[C@@H](CO)N3C(=O)CN(C(=O)C4CCCC4)C[C@@H]23)cc1`, for which the activity change is -28.5% (inactive). Then `COc1ccc(NC(=O)Nc2cccc3c2O[C@H](CN(C)C(=O)Nc2ccc(F)cc2)[C@@H](C)CN([C@@H](C)CO)C3=O)cc1`, with -19.9% (inactive); and `C[C@H]1CN([C@@H](C)CO)S(=O)(=O)c2ccc(C#Cc3ccccc3F)cc2O[C@@H]1CN(C)C(=O)c1ccc2c(c1)OCO2`, with -86.6% (active); and `Cc1noc(C)c1NC(=O)N(C)C[C@@H]1Oc2c(NC(=O)CCCCCC(=O)Nc3ccccc3N)cccc2C(=O)N([C@H](C)CO)C[C@@H]1C`, with 20.3% (inactive). Under `Cc1ccccc1-c1ccc2c(c1)O[C@H](CN(C)Cc1ccc(C(=O)O)cc1)[C@@H](C)CN([C@H](C)CO)S2(=O)=O` stands -8.07% (inactive); under `COCC(=O)N1C[C@@H](C)[C@H](OC)CN(C)C(=O)c2ccc(NC(=O)c3ccc(F)cc3)cc2OC[C@H]1C`, 12.6% (inactive). Under `COc1ccc(S(=O)(=O)N(C)C[C@@H]2OCCCC[C@H](C)Oc3ccc(NC(=O)Nc4ccccc4)cc3C(=O)N([C@@H](C)CO)C[C@H]2C)cc1` stands -79.2% (inactive).

For `C[C@H](CO)N1C[C@H](C)[C@H](CN(C)Cc2ccc(Oc3ccccc3)cc2)Oc2c(NC(=O)CCCCCC(=O)Nc3ccccc3N)cccc2C1=O`, the activity change was -92.5% (active). Then `COc1cccc(C#Cc2cnc3c(c2)C(=O)N([C@H](C)CO)C[C@@H](C)[C@@H](CN(C)C(=O)C2CCC2)O3)c1`, with -84.4% (active); and `C[C@@H]1CN([C@H](C)CO)C(=O)c2c(c3ccccc3n2C)-c2ccccc2CO[C@@H]1CN(C)Cc1ccc(F)cc1`, with -64.4% (inactive). Under `C[C@H](O)C#Cc1ccc2c(c1)O[C@H](CN(C)C(=O)C1CC1)[C@@H](C)CN([C@H](C)CO)S2(=O)=O` stands 46.3% (inactive). Under `COc1ccc2c3c([nH]c2c1)[C@H](CO)N(C(=O)Nc1ccc(F)cc1)CC31CCN(C(=O)c2ccccn2)CC1` stands -79.3% (inactive); under `Cn1cnc(S(=O)(=O)N2C[C@@H](O)COC[C@@H]3O[C@H](CC(=O)NC4CCC4)CC[C@H]32)c1`, 8.29% (inactive); under `CCCNC(=O)N[C@@H]1CC[C@@H](CCn2cc(C3CC3)nn2)O[C@@H]1CO`, 12.3% (inactive). `COCC(=O)Nc1ccc2c(c1)OC[C@H](C)N(C(=O)c1cnccn1)C[C@@H](C)[C@@H](OC)CN(C)C2=O`: the activity change is -61.6% (inactive). Under `C/C=C/c1ccc([C@@H]2[C@H](CO)N(S(=O)(=O)Cc3ccccc3)C23CN(C(=O)C2CCOCC2)C3)cc1` stands -52% (inactive); under `COc1ccc(S(=O)(=O)Nc2ccc3c(c2)CC(=O)N([C@@H](C)CO)C[C@@H](C)[C@@H](CN(C)Cc2ccc(C(=O)Nc4ccccc4N)cc2)O3)cc1`, -80.3% (active).

For the molecule `COc1cccc(CNC(=O)[C@@H]2[C@@H](CO)[C@@H]3Cn4c(ccc(-c5cccnc5)c4=O)[C@@H]3N2C)c1`, the activity change was 8.71% (inactive).

Regarding `COc1ccccc1-c1ccc2c(c1)O[C@@H](CN(C)C)[C@H](C)CN([C@H](C)CO)S2(=O)=O`, the activity change was -28.9% (inactive). With `COCCNC[C@@H]1[C@H](c2ccccc2)[C@H](CO)N1c1nc(C)c(C)s1`, the activity change is -28.1% (inactive).

As to `C[C@H](CO)N1C[C@H](C)[C@@H](CN(C)C(=O)c2ccncc2)Oc2cc(C3=CCCCC3)ccc2S1(=O)=O`, the activity change was -11.8% (inactive). As to `C[C@@H]1CCCCO[C@H](CN(C)Cc2ccc(Cl)c(Cl)c2)[C@@H](C)CN([C@@H](C)CO)C(=O)c2cc(NC(=O)Nc3ccccc3)ccc2O1`, the activity change is -83% (active). Then `O=C(c1ccc(F)cc1)N1CC2(C1)[C@H](c1ccccc1)[C@@H](CO)N2Cc1ccccn1`, with -24.5% (inactive); and `COc1cccc(-c2cn(CC[C@@H]3CC[C@@H](NC(C)=O)[C@@H](CO)O3)nn2)c1`, with -3.98% (inactive).

Take `O=C1CN(S(=O)(=O)c2ccccc2)C[C@H]2[C@H](c3ccc(C#CCc4ccccc4)cc3)[C@@H](CO)N12`: the activity change is -82.9% (active).

In the case of `CC(=O)N1[C@H](CO)[C@H](c2ccccc2)C12CN(C(=O)c1ccccn1)C2`, the activity change is -28.2% (inactive). Then `COc1ccc2c3c(n(C)c2c1)[C@@H](CO)N(C(=O)Nc1cccc(F)c1)CC31CCN(Cc2nccs2)CC1`, with -73.5% (inactive). Then `CO[C@H]1CN(C)C(=O)c2ccc(NC(=O)C3CC3)cc2OC[C@@H](C)N(C)C[C@H]1C`, with 24.8% (inactive). As for `COc1ccc(-c2cnc3c(c2)C(=O)N([C@@H](C)CO)C[C@H](C)[C@H](CN(C)C(=O)Cc2cccnc2)O3)cc1`, the activity change was -2.15% (inactive). Under `C[C@@H]1CCCCO[C@H](CN(C)C(=O)Nc2cccc3ccccc23)[C@@H](C)CN([C@H](C)CO)C(=O)c2cc(NC(=O)Nc3ccc4c(c3)OCO4)ccc2O1` stands -49.2% (inactive); under `c1ccc(-c2ccc(C3[C@@H]4CN(Cc5cccnc5)C[C@H]3N4)cc2)cc1` (some centres undefined), -91.7% (active) and -72.1% (inactive).
